Data published in PubChem BioAssay (NCATS).
Measured potencies and affinities stand elsewhere. Unmarked numbers belong to inactive results. Activity calls are given as the source filed them. How the calls were made is not given here.

Legend:
[1] = Ebola virus entry assay, green fluorescence channel
[2] = Ebola virus entry assay, green channel fluorescence
Wherever efficacy is given: 0% is about no effect.

Row | Compound | efficacy [1] [%] | outcome [2]
1 | CC(=O)OC(C)OC(=O)C(C)c1ccc(-c2ccccc2)c(F)c1 (stereo not given) | -16.8 | inactive
2 | Cc1scc2c1N(C(=O)CN1CCN(C)CC1)c1ccccc1NC2=O | 20.4 | inactive
3 | CC1(C)O[C@@H]2C[C@H]3[C@@H]4C[C@H](F)C5=CC(=O)C=C[C@]5(C)[C@@]4(F)[C@@H](O)C[C@]3(C)[C@]2(C(=O)CO)O1 | 10.5 | inactive
4 | O=c1cc[nH]c(=S)[nH]1 | 12.4 | inactive
5 | Nc1nc(N)nc(-c2cc(Cl)ccc2Cl)n1 | -23.5 | inactive
6 | CC1c2ccccc2CN1NC(=O)c1ccc(Cl)c(S(N)(=O)=O)c1 (stereo not given) | 14.8 | inactive
7 | C[C@@H](O)[C@H]1C(=O)N2C(C(=O)O)=C(SCCN=CN)C[C@H]12 | 21.9 | inactive
8 | COc1cc(O)cc(O)c1 | 16.6 | inactive
9 | COc1cc2c(Nc3ccc(Br)cc3F)ncnc2cc1OCC1CCN(C)CC1 | 16.7 | inactive
10 | COc1cc(OC)c(C(=O)CCCN2CCCC2)c(OC)c1 | -22.4 | inactive
11 | COc1cnc(NS(=O)(=O)c2ccc(N)cc2)nc1 | -24.4 | inactive
12 | Cc1c(C(C)C)c(=O)n(-c2ccccc2)n1C | 14.2 | inactive
13 | Cc1c(Nc2ncccc2C(=O)O)cccc1C(F)(F)F | -17.3 | inactive
14 | Cc1cc(=O)[nH]c(=S)[nH]1 | -11.2 | inactive
15 | Cc1cc(C)nc(NS(=O)(=O)c2ccc(N)cc2)n1 | -8.79 | inactive
